From PubChem BioAssay (NCATS)
Several values for one entry are separate records, joined by “and”; a condition that tells them apart may be missing. Equal values may be shown once. Inconclusive results are not listed. Where a call stands in place of a potency, no number is given. Some compounds were tested as several samples or in several runs, with calls that do not always agree. Activity calls are given as the source filed them. Calls come from the whole dose curve; as a rule, active = well fitted curve in the direction sought with a large enough effect; inconclusive = small, poorly fitted or top-dose-only effect, or another doubt; inactive = no such curve, though single readings can be large; an effect the other way counts as inactive or inconclusive.

Tests used:
CRL-7250 = normal cell line; assay: Cytotoxic Profiling of Annotated Libraries Using Quantitative High-Throughput Screening (AID 1296008); conditions: Five cell lines viability, CellTiter-Glo ATP luminescence, 48-72 h; max response: stronger effect = lower value; note: nearly all actives have a fitted effect of over 60% in size; note: potency is the fitted concentration of half-maximal effect
In short: (§1)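 Compounds were pin-transferred onto cells and incubated 48 or 72 hr at 37 degree Celsius, 95% humidity. CellTiter-Glo was added, plates sat 10 min at room temperature, then ATP-coupled luminescence was imaged as the viability read-out.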

HaCat [1] = assay: as above; conditions: Five cell lines viability, CellTiter-Glo ATP luminescence, 48-72 h; max response: stronger effect = lower value
In short: as §1

KB-3-1 = assay: as above; conditions: Five cell lines viability, CellTiter-Glo ATP luminescence, 48-72 h; max response: stronger effect = lower value
In short: as §1

NIH3T3 [2] = assay: as above; conditions: Five cell lines viability, CellTiter-Glo ATP luminescence, 48-72 h; max response: stronger effect = lower value
In short: as §1

HACAT [3] = assay: qHTS assay to identify novel small-molecules to repurpose for Merkel cell carcinoma treatment (AID 1296009); conditions: MCC and control cell lines, CellTiter-Glo viability, 72 h; at 44.8 µM (top of the series) unless noted; note: nearly all actives have a fitted effect of over 60% in size; note: potency is the fitted concentration of half-maximal effect
In short: (§2)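 qHTS format: cells treated with library compounds in DMSO across 8 (NPC) or 11 (MIPE) concentrations. Readout after 72 hr at 37 degree celsius was CellTiter-Glo luminescence.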

MCC-13 = assay: as above; conditions: MCC and control cell lines, CellTiter-Glo viability, 72 h; series mostly up to 46 µM
In short: as §2

MCC-26 = assay: as above; conditions: MCC and control cell lines, CellTiter-Glo viability, 72 h; series mostly up to 46 µM
In short: as §2

MKL-1 = assay: as above; conditions: MCC and control cell lines, CellTiter-Glo viability, 72 h; series mostly up to 46 µM
In short: as §2

MKL-2 = assay: as above; conditions: MCC and control cell lines, CellTiter-Glo viability, 72 h; series mostly up to 46 µM
In short: as §2

NIH3T3 [4] = assay: as above; conditions: MCC and control cell lines, CellTiter-Glo viability, 72 h; at 44.8 µM (top of the series) unless noted
In short: as §2

UISO = assay: as above; conditions: MCC and control cell lines, CellTiter-Glo viability, 72 h; series mostly up to 46 µM
In short: as §2

WaGa = assay: as above; conditions: MCC and control cell lines, CellTiter-Glo viability, 72 h; series mostly up to 46 µM
In short: as §2

C33A = assay: Primary qHTS to identify gynecologic anti-cancer compounds using libraries of approved drugs and bioactive compounds (AID 1345084); conditions: Gynecologic cancer cell panel viability, ATPlite luminescence, 48 h; series mostly up to 57.5 µM; note: nearly all actives have a fitted effect of over 55% in size
In short: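 Five-point cytotoxicity, 48 h drug exposure at 37 C, 5% CO2, on cells seeded 16 h beforehand. ATP content read by ATPlite luminescence.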

SC27B = assay: qHTS profiling for inhibitors of Plasmodium falciparum proliferation (AID 504749); note: nearly all actives have a fitted effect of over 60% in size; note: potency is the fitted concentration of half-maximal effect; conditions: P. falciparum in erythrocytes, SYBR Green DNA, 72 h; series mostly up to 28.7 µM
In short: (§3)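 Parasite proliferation within erythrocytes, 72 h exposure. Endpoint: SYBR Green I fluorescence after overnight lysis at room temperature. Controls: 0.29 uM artemisinin, DMSO.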

TAB109 = assay: as above; conditions: P. falciparum in erythrocytes, SYBR Green DNA, 72 h; series mostly up to 28.7 µM
In short: as §3

TAB113 = assay: as above; conditions: P. falciparum in erythrocytes, SYBR Green DNA, 72 h; series mostly up to 28.7 µM
In short: as §3

TAB165 = assay: as above; conditions: P. falciparum in erythrocytes, SYBR Green DNA, 72 h; series mostly up to 28.7 µM
In short: as §3

W2 = assay: as above; conditions: P. falciparum in erythrocytes, SYBR Green DNA, 72 h; series mostly up to 28.7 µM
In short: as §3

HEK293 = assay: Cytotoxic Profiling of Annotated Libraries Using Quantitative High-Throughput Screening (AID 1296008); conditions: Five cell lines viability, CellTiter-Glo ATP luminescence, 48-72 h; max response: stronger effect = lower value; note: nearly all actives have a fitted effect of over 60% in size; note: potency is the fitted concentration of half-maximal effect
In short: as §1

HEK293T = assay: qHTS assay to identify novel small-molecules to repurpose for Merkel cell carcinoma treatment (AID 1296009); conditions: MCC and control cell lines, CellTiter-Glo viability, 72 h; at 44.8 µM (top of the series); note: nearly all actives have a fitted effect of over 60% in size; note: potency is the fitted concentration of half-maximal effect
In short: as §2

`O=C1CCCC2=C1C(c1[nH]ncc1Cl)N=C(Nc1nc3ccccc3o1)N2` (configuration not stated) was tested, and the max response (CRL-7250) was 2.7% (inactive), the outcome (CRL-7250) was “inactive” and the max response (HaCat [1]) was -0.0608% (inactive). The outcome (HaCat [1]) was “inactive”, the max response (KB-3-1) was 5.25% (inactive) and the outcome (KB-3-1) was “inactive”. For the same compound, the max response (NIH3T3 [2]) was -1.09% (inactive), the outcome (NIH3T3 [2]) was “inactive” and the outcome (HACAT [3]) was “inactive”. The Potency (MCC-13) was “inactive”, the Potency (MCC-26) was “inactive” and the Potency (MKL-1) was “inactive”. The Potency (MKL-2) was “inactive”, the outcome (NIH3T3 [4]) was “inactive” and the Potency (UISO) was “inactive”. For the same compound, the Potency (WaGa) was “inactive” and the Potency (C33A) was “inactive”.
In the case of `CCCCNc1cc(C(=O)O)cc(S(N)(=O)=O)c1Oc1ccccc1`, the Potency (SC27B) is reported as “inactive”, the Potency (TAB109) is reported as “inactive” and the Potency (TAB113) is reported as “inactive”. The Potency (TAB165) was “inactive”, the Potency (W2) was “inactive” and the max response (CRL-7250) was 0.377% (inactive). The outcome (CRL-7250) was “inactive”, the max response (HEK293) was 2.91% (inactive) and the outcome (HEK293) was “inactive”. For the same compound, the max response (HaCat [1]) was 2.18% (inactive), the outcome (HaCat [1]) was “inactive” and the max response (KB-3-1) was -8.24% (inactive) and 0.128% (inactive). For the same compound, the max response (NIH3T3 [2]) was 1.18% (inactive), the outcome (NIH3T3 [2]) was “inactive” and the outcome (HACAT [3]) was “inactive”. For the same compound, the outcome (HEK293T) was “inactive”, the Potency (MCC-13) was “inactive” and the Potency (MCC-26) was “inactive”. The Potency (MKL-1) was “inactive”, the Potency (MKL-2) was “inactive” and the outcome (NIH3T3 [4]) was “inactive”. For the same compound, the Potency (UISO) was “inactive”, the Potency (WaGa) was “inactive” and the Potency (C33A) was “inactive”.
In the case of `O=NN(CCCl)C(=O)NCCCl`, the Potency (SC27B) is reported as “inactive”, the Potency (TAB109) is reported as “inactive” and the Potency (TAB113) is reported as “inactive”. For the same compound, the Potency (TAB165) was “inactive”, the max response (CRL-7250) was -1.64% (inactive) and the outcome (CRL-7250) was “inactive”. The outcome (HEK293) was “inactive; activator”, the max response (HaCat [1]) was -4.95% (inactive) and the outcome (HaCat [1]) was “inactive”. For the same compound, the max response (KB-3-1) was 10.2% (inactive) and 5.9% (inactive), the max response (NIH3T3 [2]) was 3.76% (inactive) and 1.65% (inactive) and the outcome (HACAT [3]) was “inactive”. For the same compound, the outcome (HEK293T) was “inactive; activator”, the Potency (MCC-13) was “inactive” and the Potency (MCC-26) was “inactive”. The Potency (MKL-1) was “inactive”, the Potency (MKL-2) was “inactive” and the Potency (UISO) was “inactive”. The Potency (WaGa) was “inactive” and the Potency (C33A) was “inactive”.
For `NC(N)=NC(=O)c1nc(Cl)c(N)nc1N`, the Potency (TAB109) was 10 µM (active), the Potency (TAB165) was 11.2 µM (active) and the Potency (W2) was 2.13 µM (active). The max response (CRL-7250) was -0.0311% (inactive), the outcome (CRL-7250) was “inactive” and the max response (HEK293) was -13.2% (inactive) and 2.01% (inactive). The max response (HaCat [1]) was -3.73% (inactive), the outcome (HaCat [1]) was “inactive” and the outcome (KB-3-1) was “inactive”. The max response (NIH3T3 [2]) was -0.651% (inactive), the outcome (NIH3T3 [2]) was “inactive” and the outcome (HACAT [3]) was “inactive”. For the same compound, the Potency (MCC-13) was “inactive”, the Potency (MCC-26) was “inactive” and the Potency (MKL-1) was “inactive”. The Potency (MKL-2) was “inactive”, the outcome (NIH3T3 [4]) was “inactive” and the Potency (UISO) was “inactive”. The Potency (WaGa) was “inactive and 29.9 µM (active)” and the Potency (C33A) was “inactive”.
With `CC(C)NCC(O)COc1ccc(COCCOC(C)C)cc1` (configuration not stated) the Potency (SC27B) was “inactive”, the Potency (TAB113) was “inactive” and the Potency (TAB165) was “inactive”. The Potency (W2) was “inactive”, the max response (CRL-7250) was -5.09% (inactive) and the outcome (CRL-7250) was “inactive”. The max response (HEK293) was 4.07% (inactive) and -17.2% (inactive), the max response (HaCat [1]) was -3.77% (inactive) and the outcome (HaCat [1]) was “inactive”. The max response (KB-3-1) was 14.8% (inactive) and -14.7% (inactive) and -10.9% (inactive), the max response (NIH3T3 [2]) was 4.85% (inactive) and the outcome (NIH3T3 [2]) was “inactive”. The outcome (HACAT [3]) was “inactive”, the Potency (MCC-13) was “inactive” and the Potency (MCC-26) was “inactive”. The Potency (MKL-1) was “inactive”, the Potency (MKL-2) was “inactive” and the outcome (NIH3T3 [4]) was “inactive”. The Potency (UISO) was “inactive”, the Potency (WaGa) was “inactive” and the Potency (C33A) was “inactive”.
With `Cc1ccnc(NS(=O)(=O)c2ccc(NC(=O)Nc3ccc(S(=O)(=O)Nc4nccc(C)n4)cc3)cc2)n1` the Potency (CRL-7250) was 0.372 µM (active), the max response (CRL-7250) was -2.52% (inactive) and the Potency (HEK293) was 0.418 µM (active). The max response (HEK293) was -3.29% (inactive), the Potency (HaCat [1]) was 1.48 µM (active) and the max response (HaCat [1]) was -9.99% (inactive). The Potency (KB-3-1) was 2.35 µM (active), the outcome (KB-3-1) was “inactive” and the Potency (NIH3T3 [2]) was 2.09 µM (active). For the same compound, the max response (NIH3T3 [2]) was -7.88% (inactive), the Potency (MCC-13) was “inactive” and the Potency (MCC-26) was “inactive”. For the same compound, the Potency (MKL-1) was “inactive”, the Potency (MKL-2) was “inactive” and the Potency (UISO) was “inactive”. For the same compound, the Potency (WaGa) was “inactive” and the Potency (C33A) was “inactive”.
For `COc1cc(F)c(F)c(Nc2ccc(I)cc2F)c1NS(=O)(=O)C1(C[C@H](O)CO)CC1`, the Potency (CRL-7250) was 5.8 µM (active), the max response (CRL-7250) was -24.3% (inactive) and the outcome (KB-3-1) was “inactive”. For the same compound, the max response (NIH3T3 [2]) was -9.12% (inactive), the Potency (MCC-13) was “inactive” and the Potency (MCC-26) was “inactive”. For the same compound, the Potency (MKL-1) was “inactive”, the Potency (MKL-2) was “inactive” and the Potency (UISO) was “inactive”. For the same compound, the Potency (WaGa) was “inactive” and the Potency (C33A) was “inactive”.
In the case of `CC(C)OC(=O)C1=CN(C(=O)c2ccc(F)c(F)c2)CC(C)(C)c2c1[nH]c1ccccc21`, the max response (CRL-7250) is reported as 1.22% (inactive), the outcome (CRL-7250) is reported as “inactive” and the max response (HEK293) is reported as -9.23% (inactive) and -19.6% (inactive). The max response (HaCat [1]) was -4.65% (inactive), the max response (KB-3-1) was -6.75% (inactive) and 0.0694% (inactive) and the max response (NIH3T3 [2]) was 3.45% (inactive) and -0.558% (inactive). The Potency (MCC-13) was “inactive”, the Potency (MCC-26) was “inactive” and the Potency (MKL-1) was “inactive”. For the same compound, the Potency (MKL-2) was “inactive”, the Potency (UISO) was “inactive” and the Potency (WaGa) was “inactive”. For the same compound, the Potency (C33A) was “inactive”.
For `O=C1CCC(N2C(=O)c3ccccc3C2=O)C(=O)N1` (configuration not stated), the Potency (SC27B) was “inactive”, the Potency (TAB109) was “inactive” and the Potency (TAB113) was “inactive”. For the same compound, the Potency (TAB165) was “inactive”, the Potency (W2) was “inactive” and the max response (CRL-7250) was 1.53% (inactive). For the same compound, the outcome (CRL-7250) was “inactive”, the max response (HEK293) was -7.21% (inactive) and the outcome (HEK293) was “inactive”. The max response (HaCat [1]) was 2.55% (inactive), the outcome (HaCat [1]) was “inactive” and the max response (KB-3-1) was 0.83% (inactive) and 2.13% (inactive). For the same compound, the max response (NIH3T3 [2]) was -0.804% (inactive), the outcome (NIH3T3 [2]) was “inactive” and the outcome (HACAT [3]) was “inactive”. For the same compound, the outcome (HEK293T) was “inactive”, the Potency (MCC-13) was “inactive” and the Potency (MCC-26) was “inactive”. For the same compound, the Potency (MKL-1) was “inactive”, the Potency (MKL-2) was “inactive” and the outcome (NIH3T3 [4]) was “inactive”. For the same compound, the Potency (UISO) was “inactive”, the Potency (WaGa) was “inactive” and the Potency (C33A) was “inactive”.
